Screens as filed in PubChem.
The list is not random: actives were taken first. Their share in the collection is about 1.7%.
BH1578 lux ind = induces V. cholerae light production without autoinducers. V. cholerae BH1578 lux reporter, luminescence, 6 h. activation, % at 18.7 µM. actives 0.16% (n = 350,000). AID 588436; in the data active means activation mostly above about 9.7%, no sharp cut-off
PfHsp40 rescue = compounds rescuing yeast from Plasmodium falciparum HSP40 toxicity; growth rescue, % at 12.5 µM; actives 0.68% (n = 340,000); S. cerevisiae expressing PfHsp40, growth rescue, ATP luminescence; in the data active means growth rescue above about 28%, passing the limit was not always enough;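 further: yeast W303a lacking pdr1 and pdr3 grown in galactose medium; growth measured after three days at 30 °C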
Mtb hypoxia inh = reduces hypoxia-regulated biosensor signal in M. tuberculosis | M. tuberculosis hypoxia-regulated fluorescent reporter, fluorescence | fluorescence inhibition, % (concentration not given with the values) | actives 0.1% (n = 300,000); in the data active means fluorescence inhibition mostly above about 23%, no sharp cut-off; inactive means mostly below about 17%
CCHFV vOTU inh = blocks the CCHF virus ovarian tumor domain protease | CCHFV vOTU protease, Pep-AMC fluorescence | inhibition, % at 11.5 µM | actives 0.55% (n = 370,000) | AID 651958; in the data active means inhibition above about 30%; further: 0% = vehicle wells with enzyme and 100% = no enzyme wells
Sa ugtP lethal = kills S. aureus RN4220 lacking UgtP. actives 0.54% (n = 330,000). S. aureus RN4220 ugtP deletion, OD600 growth, 16 h. growth inhibition, % (concentration not given with the values); in the data active means growth inhibition above about 68%;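 further: plate controls were untreated wells for no effect and antibiotic for full effect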
Sa RN4220 lethal = kills Staphylococcus aureus RN4220. inhibition, % (test concentration not listed). S. aureus RN4220 growth, OD600, 16 h. actives 0.33% (n = 330,000); in the data active means inhibition above about 85%;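 further: plate controls were untreated cells for no effect and reference antibiotic for full effect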
An asterisk follows results filed as active; i = inactive; ? = inconclusive; . = not tested or not shown.

SMILES | BH1578 lux ind | PfHsp40 rescue | Mtb hypoxia inh | CCHFV vOTU inh | Sa ugtP lethal | Sa RN4220 lethal
COc1cccc(CSc2nc3ccccc3cc2C=O)c1 | -1 | 1 | . | 5 | 98* | -6
CCCOc1c(Cl)cc(C=NO)cc1OCC | . | . | . | . | 93* | -3
CCCCNC(=S)N(C)N=Cc1ccc(OCC(=O)Nc2ccc(OC)cc2)c(OC)c1 | . | . | 3 | . | -7 | 27
c1ccc(-c2sc3ccccc3c2-c2ccc(OCCN3CCCCC3)cc2)cc1 | 0 | 0 | 11 | 7 | 22 | -3
Cc1cccc(C)c1N1C(=O)C2ON(c3ccccc3)C(c3ccncc3)C2C1=O (stereo not given) | i | 254* | 1 | 3 | -3 | 2
CCc1c(C2(O)CCCCC2)[nH]c2cc(C(F)(F)F)ccc12 | i | 299* | . | . | . | .
CCOC1OC(C(=O)NC2CC2)=CC(C(C)(C)C)C1CCCO (stereo not given) | . | . | 18 | . | 0 | 3
Oc1ccc(N=Nc2ccc3ccccc3c2)cc1 | 1 | 72* | 4 | 6 | 99* | 99*
COc1ccc(N2CCN(C(=O)C3CCCN(S(=O)(=O)c4ccc(C)cc4)C3)CC2)cc1 (stereo not given) | 0 | 0 | -17 | 0 | 2 | 2
CC(Cc1ccccc1)=NNC(=O)CNC(=O)c1ccccc1 | . | . | -9 | . | 4 | -1
COc1cc2c(cc1OC)CN(CC(=O)Nc1ccc(F)cc1)C(C(=O)O)C2 (stereo not given) | i | 35* | -2 | 8 | 5 | 5
COc1ccc2nc(N3CCC(C)CC3)c(C#N)cc2c1 | 1 | 1 | 12 | -9 | 89* | 4
CCC1=C(OC(=O)N(CC)CC)N2C(=O)OC(=NCC3CC3)[C@]2(C)C2C1=CCC1C(=O)N(CC(=O)OC)C(=O)C12 (stereo not given in full) | . | . | 17 | . | 1 | 7
O=[N+]([O-])c1ccc2[nH]c(O)c(N=NC(=S)Nc3cccnc3)c2c1 | 0 | 41* | 4 | 11 | 10 | 13
O=Cc1c(N2CCN(c3ccccc3)CC2)nc2ccccn2c1=O | 0 | 1 | 22 | 2 | -3 | 6
COc1cc(-c2cc[n+](C)cc2)ccc1O | i | 67* | 2 | 7 | 4 | 2
C#CC[N+](C)(C)CCCCCCCCCC | -1 | -1 | 2 | 11 | 93* | 1
CNC(=S)NN=Cc1cn(CCOc2cccc(OC)c2)c2ccccc12 | . | . | -4 | . | 25 | 26
CCOc1ccc(CCNC(=O)c2ccc(CS(=O)Cc3ccc(Cl)cc3)o2)cc1 (stereo not given) | i | 0 | 2 | 7 | 95* | -8
Cc1nc(SCC(=O)Nc2ccc3c(c2)OCCO3)c2oc3ccccc3c2n1 | 1 | -1 | 6 | -15 | 90* | 5
CCCOc1ccc(C2C(C(=O)c3cc4ccccc4o3)=C(O)C(=O)N2c2cc(C)on2)cc1 (stereo not given) | 0 | 0 | . | 12 | . | .
CC(=NNC(=O)c1nnn(-c2nonc2N)c1-c1ccccc1)c1ccncc1 | . | . | 0 | . | -3 | 3
Cc1cccc(NC(=O)CON=Cc2ccc3c(c2)OCO3)c1 | . | . | 4 | . | 1 | -2
CNC(C)c1cc(OC)ccc1OC (stereo not given) | -1 | 45* | 7 | 5 | 7 | 4
CCOC(=O)c1sc(NC(=O)c2cccs2)cc1C | . | 1 | 4 | -11 | 6 | -14
SMILES | BH1578 lux ind | PfHsp40 rescue | Mtb hypoxia inh | CCHFV vOTU inh | Sa ugtP lethal | Sa RN4220 lethal
CCSc1nc(C2CC2)cc(-c2cccs2)c1C#N | -4 | 2 | 6 | -12 | 93* | 8
c1ccc(Nc2nc(-c3ccccn3)cs2)cc1 | 6 | 317* | 0 | 4 | -8 | 7
O=C1c2ccccc2-c2onc3ccc(Oc4ccccc4)c1c23 | -1 | ? | 19 | 10 | 28 | 2
O=C(c1ccco1)N(CC1CCCO1)c1nc(-c2ccccc2)cs1 (stereo not given) | 0 | 0 | -5 | 4 | 86* | -7
CCNC(=S)NNC(=O)c1cc(-c2ccc(OC)cc2)nc2ccccc12 | 0 | 0 | 9 | 2 | 1 | 5
Cn1c(CC(=O)Nc2ccc(Cl)c(Cl)c2)n[nH]c1=S | i | 0 | 4 | -5 | 2 | 4
CCc1cc(=O)oc2cc(OC(C)C(=O)NCCCn3ccnc3)ccc12 (stereo not given) | 0 | 0 | 9 | -1 | 1 | 5
CC1(C)CC(=O)C2=C(C1)OC1=C(C(=O)CC(C)(C)C1)C2c1cc([N+](=O)[O-])cc([N+](=O)[O-])c1O | -2 | 0 | -4 | 19 | 2 | 1
O=[N+]([O-])c1ccc(O)c(C=Nc2ccc3nc(-c4ccccc4)[nH]c3c2)c1 | 0 | 0 | 14 | -189 | 66 | 88*
CC(C)NC(=O)c1ccccc1NC(=O)C(C)Oc1ccccc1 (stereo not given) | 0 | 72* | 15 | 8 | -72 | 4
O=C(Nc1ccccc1N1CCOCC1)c1cc2c(s1)CCCCC2 | 0 | 73* | 4 | -9 | -4 | 8
Cc1ccc2nc(-c3ccncc3)c(Nc3ccccc3)n2c1 | 0 | -1 | 2 | 3 | -4 | 2
COc1ccc(OC)c(NC(=O)c2nnn(CCc3ccccc3)c2N)c1 | 1 | -1 | . | -3 | 8 | 2
CCCCOc1ccc(C(=O)OC2CC(C)N(C)CC2C)cc1 (stereo not given) | -1 | -1 | 15 | 8 | 98* | 5
O=[N+]([O-])c1ccc(N=Nc2c(Cl)cc(O)cc2Cl)cc1 | i | 175* | -5 | 20 | 99* | 100*
CC(NC(=O)c1nc[nH]c1C(=O)NC(CCCCNC(=O)OC(C)(C)C)C(=O)OC(C)(C)C)C(=O)OCc1ccccc1 (stereo not given) | . | . | 1 | . | -2 | 0
Cc1noc(C)c1S(=O)(=O)Nc1ccc2c(c1)CC(=O)N(C(C)CO)CC(C)C(CN(C)CC1CC1)O2 (stereo not given) | . | . | 2 | . | 1 | 5
CCc1nnc(NN=Cc2ccc(N3CCC(C)CC3)c([N+](=O)[O-])c2)n1N | . | . | 15 | . | 3 | 1
S=C(NCCc1ccc(Cl)cc1)Nc1ccc(Cl)cc1Cl | 2 | 70* | 2 | 17 | 99* | 100*
O=C(C[n+]1ccc(C=NO)cc1)NC(=O)Nc1ccccc1 | . | . | 6 | . | 1 | 4
CC=C(C)C(=O)OC1c2c(ccc3ccc(=O)oc23)OC1C(C)(C)OC(=O)C(C)=CC (stereo not given) | . | . | 18 | . | 97* | -4
